# Measured values taken from PubChem BioAssay.
# This is one part of the list. Calls of active or inactive are those of the source. Unless noted, how the calls were made is not given here.
# Legend:
# [1] = inhibition of Brca1/Bard1 split-luciferase complementation, confirmation, counter-screen for Mdm2/MdmX interaction inhibitor project, luminescence, single concentration (AID 504668); conditions: Brca1/Bard1 bimolecular luciferase complementation counterscreen, at 8 µM, stronger effect = higher value
# PEG-3 [2] = molecular target: PEG-3 (UniProt Q6IN02); test: Peg3 promoter luciferase inhibitors, potency, dose response, cell-based, HeLa, CREF/GAPDH counter-screen panel (AID 624167); conditions: CREF/GAPDH counter-screens; HeLa PEG-Prom luciferase reporter, overnight, run 1, dose range 1, at 100 µM (top of the series) unless noted
# Sequence of PEG-3 (Q6IN02 whole entry, looked up): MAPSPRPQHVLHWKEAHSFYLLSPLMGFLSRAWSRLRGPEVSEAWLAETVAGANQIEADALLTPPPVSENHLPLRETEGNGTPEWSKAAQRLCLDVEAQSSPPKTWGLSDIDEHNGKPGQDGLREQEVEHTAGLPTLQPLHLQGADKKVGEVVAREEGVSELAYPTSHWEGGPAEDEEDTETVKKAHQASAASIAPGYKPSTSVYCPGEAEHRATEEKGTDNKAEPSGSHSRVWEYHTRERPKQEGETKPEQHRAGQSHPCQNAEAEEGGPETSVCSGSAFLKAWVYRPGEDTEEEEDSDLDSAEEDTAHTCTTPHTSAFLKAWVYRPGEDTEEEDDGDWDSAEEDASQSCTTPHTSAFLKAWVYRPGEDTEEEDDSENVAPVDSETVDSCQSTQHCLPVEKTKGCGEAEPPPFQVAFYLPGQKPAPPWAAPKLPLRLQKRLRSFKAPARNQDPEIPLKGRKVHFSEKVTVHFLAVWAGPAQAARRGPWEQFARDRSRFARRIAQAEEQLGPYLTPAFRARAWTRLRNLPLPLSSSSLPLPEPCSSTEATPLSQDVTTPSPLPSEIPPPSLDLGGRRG
# PEG-3 [3] = molecular target: PEG-3 (UniProt Q6IN02); test: as above; conditions: CREF/GAPDH counter-screens; HeLa PEG-Prom luciferase reporter, overnight, run 2, dose range 1, at 100 µM (top of the series) unless noted
# Rat fibroblasts (CREF) [4] = test: as above; conditions: CREF/GAPDH counter-screens; run 1, dose range 1, at 100 µM (top of the series)
# Rat fibroblasts (CREF) [5] = test: as above; conditions: CREF/GAPDH counter-screens; run 2, dose range 1, at 100 µM (top of the series)
# [6] = Peg3 promoter reporter inhibitors, retest, confirmation, cell-based, HeLa, luciferase reporter, single concentration (AID 602417;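 active means at 20 µM dose, 40% or more inhibition averaged across four replicates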); conditions: HeLa PEG-Prom luciferase reporter, luminescence, overnight; at 20 µM; stronger effect = higher value
compound,measurement,setting,value
c1ccc(CCc2nn3c(-c4ccncc4)nnc3s2)cc1,inhibition,[1],33.7% (active)
O=C(Nc1ccc(-c2nc3ccc(NC(=O)c4cccs4)cc3[nH]2)cc1)c1cccs1,inhibition,[1],33.7% (active)
N/C(=N\NC(=O)c1sccc1OCc1ccc(Cl)cc1Cl)c1ccccn1,inhibition,[1],35.1% (active)
Cc1cc(C)n(-c2ccc3cccc(NS(C)(=O)=O)c3n2)n1,inhibition,[1],32.1% (active)
CCN(CC)C(=O)N1c2ccccc2C=Cc2ccccc21,inhibition,[1],33.7% (active)
O=C(Cc1ccccc1)N/N=C/c1cc(Br)cc(Cl)c1O,inhibition,[1],29.2% (active)
O=C1C(=C2SCCCS2)CC/C1=C\c1ccc(F)cc1,inhibition,[1],25.5% (active)
CCOc1ccc(OCc2ccc(C(=O)NN=Cc3ccc[nH]3)cc2)cc1,inhibition,[1],28% (active)
Cc1ccc(-n2c(C)cc(/C=c3/sc4nc5ccccc5n4c3=O)c2C)cc1,inhibition,[1],27.7% (active)
O=C(NNC(=O)c1ccccc1OCc1ccccc1)c1ccccc1O,inhibition,[1],34.8% (active)
C#CCOCCOCCOCCNc1nc(N2CCN(C(=O)CCCCCCCCCCNC(=O)Cn3cc(C[C@@H](C)O)nn3)CC2)nc(N2CCN(C(=O)CCCCCCCCCCNC(=O)[C@@H]([C@H](C)CC)n3cc(CCCCCN)nn3)CC2)n1,inhibition,[1],27.2% (active)
CCCNC(=O)c1ccc2c(=O)c(O)c(-c3cccc(Br)c3)[nH]c2c1,inhibition,[1],31.4% (active)
N=c1c(C(=O)NC2CCCCC2)cc2c(=O)n3ccccc3nc2n1Cc1ccco1,inhibition,[1],33.2% (active)
N#CC(C#N)=C(Nc1ccc(F)cc1)SCc1cccc(F)c1,inhibition,[1],23.3% (active)
O=C(Nc1ccc(Cl)cc1)Nc1csc([N+](=O)[O-])c1,inhibition,[1],30.6% (active)
CCN1CCN(c2ccc(Nc3ccnc4ccccc34)cc2)CC1,inhibition,[1],29.8% (active)
CC(C)Cc1nc(Nc2ccc(S(=O)(=O)N3CCCC3)cc2)c2nnn(Cc3ccccc3)c2n1,inhibition,[1],24.1% (active)
Cc1ccc(S(=O)(=O)N2CCOCC2)cc1C(=O)Nc1nc(-c2ccccn2)cs1,inhibition,[1],30.4% (active)
CCOC(=O)COc1ccc(/C=C/[N+](=O)[O-])c(OCC(=O)OCC)c1,inhibition,[1],23.7% (active)
CC(C)(C)c1ccc(OCC(=O)N/N=C/c2cc(Br)ccc2OC(=O)c2ccco2)cc1,inhibition,[1],27% (active)
CC(C)(C)c1ccc(Cn2c(=O)cnc3ccccc32)cc1,inhibition,[1],25.9% (active)
same,inhibition,PEG-3 [2],100%
same,inhibition,PEG-3 [3],100%
same,inhibition,Rat fibroblasts (CREF) [4],98.2%
same,inhibition,Rat fibroblasts (CREF) [5],84.5%
CC(C)(c1ccccc1)c1ccc(OCC(O)CNC2CCN(Cc3ccccc3)CC2)cc1 (configuration not stated),inhibition,[1],35.2% (active)
same,inhibition,PEG-3 [2],102%
same,inhibition,PEG-3 [3],98.9%
CCCC(=O)NC(c1ccc(N(C)C)cc1)c1ccc2cccnc2c1O (configuration not stated),inhibition,[1],29.9% (active)
same,inhibition,PEG-3 [2],24.4%
same,inhibition,PEG-3 [3],"78.2% [run 2, dose range 1, at 50 µM]"
same,inhibition,Rat fibroblasts (CREF) [4],42.3%
same,inhibition,Rat fibroblasts (CREF) [5],43.5%
COc1cccc2sc(N(CCCN(C)C)C(=O)C(c3ccccc3)c3ccccc3)nc12,inhibition,[1],24.8% (active)
same,inhibition,[6],99.6% (active)
same,inhibition,PEG-3 [2],102%
same,inhibition,PEG-3 [3],95.1%
O=C(CCn1cnc(-c2ccccc2)c1-c1ccccc1)N/N=C/c1ccccc1O,inhibition,[1],25.7% (active)
same,inhibition,PEG-3 [2],100%
same,inhibition,PEG-3 [3],101%
same,inhibition,Rat fibroblasts (CREF) [4],86.7%
same,inhibition,Rat fibroblasts (CREF) [5],94.1%
